Results taken from PubChem BioAssay AID1671202 (University of Kansas High Throughput Screening Laboratory, 2021).
Where “and” joins values, the source holds several entries; their conditions need not be identical. Equal entries are not always repeated. Hit rate of the full screen: of about 190,000 compounds, about 6,900 (3.6%) were called active. Cut-off read from the data, not from the text of the source: active = inhibition above about 50%; inactive = the rest. The full list was thinned out, with actives kept by preference. The source holds several records for some structures; these can differ, active in one and inactive in another.

Biological target: Huntingtin (Homo sapiens) (UniProt P42858)
Sequence (P42858 whole entry, looked up, stated change not applied): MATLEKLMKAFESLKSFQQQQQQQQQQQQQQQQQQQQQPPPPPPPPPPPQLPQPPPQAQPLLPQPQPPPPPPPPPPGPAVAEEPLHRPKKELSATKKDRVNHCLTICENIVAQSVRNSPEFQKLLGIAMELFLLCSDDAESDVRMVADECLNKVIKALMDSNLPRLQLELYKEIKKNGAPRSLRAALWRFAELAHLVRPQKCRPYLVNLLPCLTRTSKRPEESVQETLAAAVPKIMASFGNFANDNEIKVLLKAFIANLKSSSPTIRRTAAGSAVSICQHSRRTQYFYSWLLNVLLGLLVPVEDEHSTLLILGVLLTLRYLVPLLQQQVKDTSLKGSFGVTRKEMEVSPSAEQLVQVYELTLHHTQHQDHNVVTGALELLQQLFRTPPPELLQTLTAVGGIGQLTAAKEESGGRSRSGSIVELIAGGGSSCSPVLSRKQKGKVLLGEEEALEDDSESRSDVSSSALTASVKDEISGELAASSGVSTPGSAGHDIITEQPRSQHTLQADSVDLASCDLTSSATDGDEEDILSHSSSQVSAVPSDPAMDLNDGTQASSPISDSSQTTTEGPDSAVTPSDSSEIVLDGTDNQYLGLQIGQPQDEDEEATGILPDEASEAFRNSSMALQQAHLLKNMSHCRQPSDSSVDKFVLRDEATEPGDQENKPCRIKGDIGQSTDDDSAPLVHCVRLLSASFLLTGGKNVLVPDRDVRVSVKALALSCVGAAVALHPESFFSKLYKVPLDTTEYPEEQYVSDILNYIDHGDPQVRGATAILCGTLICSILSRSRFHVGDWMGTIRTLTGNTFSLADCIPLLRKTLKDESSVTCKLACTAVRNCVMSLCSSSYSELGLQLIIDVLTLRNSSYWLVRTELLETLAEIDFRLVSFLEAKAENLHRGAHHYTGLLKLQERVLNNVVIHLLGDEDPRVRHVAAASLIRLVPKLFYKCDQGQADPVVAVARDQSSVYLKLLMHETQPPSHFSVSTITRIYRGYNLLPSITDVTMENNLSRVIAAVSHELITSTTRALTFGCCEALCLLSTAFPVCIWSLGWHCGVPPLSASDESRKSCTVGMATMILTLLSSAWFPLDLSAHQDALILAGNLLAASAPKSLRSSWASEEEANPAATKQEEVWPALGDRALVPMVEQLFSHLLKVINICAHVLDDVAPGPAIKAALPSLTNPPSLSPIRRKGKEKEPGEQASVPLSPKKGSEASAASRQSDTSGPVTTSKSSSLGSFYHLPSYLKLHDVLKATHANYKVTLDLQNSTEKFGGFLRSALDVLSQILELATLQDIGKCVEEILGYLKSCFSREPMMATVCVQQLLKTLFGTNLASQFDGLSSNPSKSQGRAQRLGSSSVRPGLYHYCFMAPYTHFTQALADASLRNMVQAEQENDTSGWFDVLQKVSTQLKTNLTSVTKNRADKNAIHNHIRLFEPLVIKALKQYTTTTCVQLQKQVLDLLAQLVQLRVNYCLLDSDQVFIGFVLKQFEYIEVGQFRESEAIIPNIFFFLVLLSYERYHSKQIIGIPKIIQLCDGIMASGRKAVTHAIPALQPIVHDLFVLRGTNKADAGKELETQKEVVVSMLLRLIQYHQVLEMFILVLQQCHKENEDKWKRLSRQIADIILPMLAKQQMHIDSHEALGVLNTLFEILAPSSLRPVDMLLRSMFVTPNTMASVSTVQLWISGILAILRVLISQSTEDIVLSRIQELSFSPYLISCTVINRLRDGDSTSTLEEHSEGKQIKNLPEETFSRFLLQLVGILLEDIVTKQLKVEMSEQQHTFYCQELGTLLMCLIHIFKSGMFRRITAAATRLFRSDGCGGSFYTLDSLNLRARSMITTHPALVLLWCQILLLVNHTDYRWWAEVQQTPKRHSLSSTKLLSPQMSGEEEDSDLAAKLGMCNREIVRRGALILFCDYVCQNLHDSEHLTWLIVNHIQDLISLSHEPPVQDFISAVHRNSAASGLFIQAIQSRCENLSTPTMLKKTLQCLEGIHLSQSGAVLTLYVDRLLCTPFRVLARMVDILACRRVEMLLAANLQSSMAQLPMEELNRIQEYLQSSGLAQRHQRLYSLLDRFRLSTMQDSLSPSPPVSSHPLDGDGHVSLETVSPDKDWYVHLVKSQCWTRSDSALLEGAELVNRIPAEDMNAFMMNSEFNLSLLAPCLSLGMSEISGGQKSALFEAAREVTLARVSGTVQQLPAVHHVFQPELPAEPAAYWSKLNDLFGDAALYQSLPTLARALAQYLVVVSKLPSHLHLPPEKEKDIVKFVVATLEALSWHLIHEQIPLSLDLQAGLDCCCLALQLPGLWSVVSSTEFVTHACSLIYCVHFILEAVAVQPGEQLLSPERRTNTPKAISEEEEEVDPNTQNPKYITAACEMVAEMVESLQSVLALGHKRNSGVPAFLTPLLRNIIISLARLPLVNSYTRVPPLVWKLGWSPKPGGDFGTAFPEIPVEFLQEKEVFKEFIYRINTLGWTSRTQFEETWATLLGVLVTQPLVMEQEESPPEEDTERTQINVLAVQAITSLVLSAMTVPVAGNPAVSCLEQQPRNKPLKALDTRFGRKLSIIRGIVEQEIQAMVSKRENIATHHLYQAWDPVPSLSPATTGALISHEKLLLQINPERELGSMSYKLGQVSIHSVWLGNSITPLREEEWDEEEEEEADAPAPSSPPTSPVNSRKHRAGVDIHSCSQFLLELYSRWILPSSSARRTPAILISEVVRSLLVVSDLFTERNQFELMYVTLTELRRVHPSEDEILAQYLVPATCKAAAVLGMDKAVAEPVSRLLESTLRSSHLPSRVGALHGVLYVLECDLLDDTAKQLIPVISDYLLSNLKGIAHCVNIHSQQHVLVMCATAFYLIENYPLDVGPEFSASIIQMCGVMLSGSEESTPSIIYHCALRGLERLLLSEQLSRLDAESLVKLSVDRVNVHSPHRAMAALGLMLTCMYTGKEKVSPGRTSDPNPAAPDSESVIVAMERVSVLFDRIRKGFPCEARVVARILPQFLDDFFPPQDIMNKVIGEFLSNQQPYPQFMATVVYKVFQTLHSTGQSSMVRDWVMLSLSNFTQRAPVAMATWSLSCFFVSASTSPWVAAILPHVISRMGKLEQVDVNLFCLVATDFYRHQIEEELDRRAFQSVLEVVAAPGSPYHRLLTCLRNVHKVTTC
Assay: mutant huntingtin-calmodulin interaction inhibitors – biochemical, AlphaScreen, primary screen (AID 1671202);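 note: 0% = both proteins with DMSO and 100% = one protein alone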
Details: AlphaScreen His-mHTT/GST-CaM binding, luminescence; at 15 µM, stronger effect = higher value

SMILES	inhibition
COc1ccc(C2CC(=O)C3=C(C2)Nc2ncnn2C3c2cccc(OC)c2OC)cc1 (stereo unspecified)	10.8% (inactive)
CC(C)Oc1ccc(C(=O)N2CCN(Cc3nc(-c4ccco4)cs3)CC2)cc1	9.1% (inactive)
O=C(Nc1ccc(N2CCN(Cc3ccc(F)cc3)CC2)nc1)C1CC1	5% (inactive)
CN(C)c1ncccc1NC(=O)c1cccc(C#N)c1	0% (inactive)
N=C1S/C(=C\c2ccc(-c3ccccc3[N+](=O)[O-])o2)C(=O)N1c1ccc2c(c1)OCO2	26% (inactive)
CSc1ccc(C2C=C(c3ccc(Cl)s3)Nc3ncnn32)cc1 (stereo unspecified)	21% (inactive)
CCOCCCNC(=O)N1CCc2cn(C)c3cccc(c23)C1	4.99% (inactive)
Cc1ccc(-c2ccc(CN3C(C(C)C)C(=O)N(Cc4cn(CCC5OCCCO5)nn4)CCS3(=O)=O)cc2)cc1 (stereo unspecified)	19% (inactive)
CCn1nnc2c(N3CCN(C(=O)Nc4ccccc4C(F)(F)F)CC3)ncnc21	-3.4% (inactive)
O=C1C[C@H]2C=CCc3cccc(c32)CN1Cc1ccccc1	100% (active)
CCCCCCN1C[C@@H](O)[C@H](n2cc(COC(=O)c3ccccc3)nn2)C[C@@H]1c1ccc(Cl)cc1	-4.7% (inactive)
CC1(C)c2ccccc2N(CCO)C12C=Cc1cc([N+](=O)[O-])ccc1O2 (stereo unspecified)	62% (active)
O=C1CSC(c2cccc([N+](=O)[O-])c2)N1c1cc(Cl)ccc1O (stereo unspecified)	8% (inactive)
N#CC1=C(N)Oc2n[nH]c(-c3ccccc3)c2C1c1ccc(F)c(Br)c1 (stereo unspecified)	20% (inactive)
COCCCNC(=O)C1(C)CCC(=O)N1Cc1ccc(C)cc1 (stereo unspecified)	3.12% (inactive)
O=C(NCc1[nH]nc2ccccc12)c1ccc(Br)o1	-1.8% (inactive)
O=C(NCCn1ncccc1=O)c1cc(C2CC2)on1	-8.3% (inactive)
O=C(c1cnccn1)N1CCCC2(C1)Nc1ccccc1NC2=NCc1ccccc1 (stereo unspecified)	25.6% (inactive)
COc1ccccc1-c1nc(C2CCN(C(=O)c3ccc(Cl)cc3)CC2)no1	38.7% (inactive)
COc1ccc(/C=C2\C(=O)Nc3ccc(F)cc32)cc1OC	40% (inactive)
CC(C)C(=O)N(C)CC(=O)N1N=C(c2ccc(F)cc2)CC1c1ccc(F)cc1 (stereo unspecified)	29.5% (inactive)

SMILES	inhibition
CCOc1ccccc1CN1CCC(C(=O)N2CCN(Cc3ccccc3)CC2)CC1	2.9% (inactive)
Cc1cc(OCC(=O)N2N=C(C(F)(F)F)CC2(O)C(C)(C)C)ccc1Cl (stereo unspecified)	100% (active)
O=S(=O)(Nc1ccc(F)cc1)c1cccnc1Nc1ccc(Cl)cc1	-23.3% (inactive)
COc1cc(/C=C2/C(=O)N(c3ccc(C(=O)O)cc3)N=C2C)ccc1O	13% (inactive)
CC1CCCN(C(=O)c2ccc(-c3ccsc3)nc2)C1 (stereo unspecified)	-3.7% (inactive)
COc1ccc(C(=O)N2CCOC(COc3ccc(C)cc3)C2)cc1 (stereo unspecified)	4.7% (inactive)
CNC(=O)c1ccc2c(c1SC)C(=O)c1ccccc1C2=O	-3% (inactive)
Cc1cc(C)cc(NC(=O)NC2CCN(c3ccccc3)C2=O)c1 (stereo unspecified)	-6.4% (inactive)
Cn1cc(C2=CCN(S(=O)(=O)c3cccc(Cl)c3)CC2)c2cccnc21	0.52% (inactive)
CCN(CC)CCC(c1cc(OC)c(OC)c(OC)c1)c1c(OC)cc(OC)c2c(-c3ccccc3)cc(=O)oc12 (stereo unspecified)	-4.8% (inactive)
Cc1cc(C)n(CC(=O)N2CCCC3(C2)Nc2cccnc2NC3=NC2CCCC2)n1 (stereo unspecified)	-1.34% (inactive)
O=[N+]([O-])c1ccc(Oc2ccc(Cl)c3cccnc23)c(Cl)c1	-1% (inactive)
Cc1ccc(NC(=O)CN2CCN(c3ccccn3)CC2)cc1F	2% (inactive)
Cc1cccc(C(=O)N2CCCN(C(=O)c3cccc(C)c3)CC2)c1	-1.9% (inactive)
O=C(CCS(=O)(=O)c1ccc(Br)s1)Nc1ccc(F)cc1	-1% (inactive)
Cc1cc(Cl)ccc1NC(=O)C(C)N(c1ccccc1)S(C)(=O)=O (stereo unspecified)	-1.9% (inactive)
COc1cc(CN2CCN(Cc3cc(OC)c(OC)cc3OC)CC2)cc(OC)c1	7.3% (inactive)
O=C1C2C(C(=O)N1c1cc([N+](=O)[O-])ccc1Cl)C1C=CC2C12CC2 (stereo unspecified)	4% (inactive)
COc1ccc(-c2csc(=Nc3ccccc3)n2C)cc1	29% (inactive)
Oc1ccc(N=Nc2nccs2)c(O)c1	99.9% (active)
CCCC(=O)NC(c1ccccc1OC)c1cc([N+](=O)[O-])c2cccnc2c1O (stereo unspecified)	100% (active)

SMILES	inhibition
CCOc1ccc(S(=O)(=O)N=C2C=C(Nc3ccc(C)cc3)C(=O)c3ccccc32)cc1	93% (active)
COc1ccc([N+](=O)[O-])cc1NCc1ccccc1Br	-6.4% (inactive)
O=C(Nc1ccc(Cl)c(C(=O)O)c1)c1ncn[nH]1	18.5% (inactive) and 57% (active)
C=CCNC(=O)c1c(F)ccc(S(=O)(=O)N2CCCCCC2)c1F	-7% (inactive)
Cn1nc(-c2nc(-c3cccc(F)c3)no2)c2c1CCN(C(=O)Cc1cccs1)C2	20.1% (inactive)
O=C1/C(=C/c2cccs2)CC2CC1C/C(=C\c1cccs1)C2=O	31% (inactive)
COc1ccc(C2C(=C(O)c3ccc(Cl)cc3)C(=O)C(=O)N2CCCN(C)C)c(OC)c1 (stereo unspecified)	-4.4% (inactive)
N#CC1=C(N)Oc2c(sc3ccccc23)C1c1ccco1 (stereo unspecified)	53% (active)
COc1cc(OC)c(C2Oc3ccccc3C3CC(c4cccs4)=NN32)cc1OC (stereo unspecified)	52% (active)
Cc1ccc(C(=O)N2CCc3sc(C(=O)NCc4ccco4)cc3C2)cc1	13.6% (inactive)
CCc1nc2c(NC(=O)Nc3cccc(C)c3)cccn2n1	-3.6% (inactive)
O=C(Nc1ccc(S(=O)(=O)Nc2ccccn2)cc1)C1OC2OC3(CCCCC3)OC2C2OC3(CCCCC3)OC12 (stereo unspecified)	22.5% (inactive)
CN1CCN(c2nc3c(c(=O)[nH]c(=O)n3C)n2CC(=O)c2ccc(Cl)cc2)CC1	-4% (inactive)
CC(=O)N1CCc2cc(N3CC(C(=O)Nc4cccc(F)c4)CC3=O)ccc21 (stereo unspecified)	90.3% (active)
COc1ccccc1-c1nc(C2CCN(C(=O)c3cc4cc(Cl)ccc4[nH]3)CC2)no1	80.8% (active)
CC(=O)C1=C(O)C(=O)N(c2nccs2)C1c1ccc([N+](=O)[O-])cc1 (stereo unspecified)	10.1% (inactive)
COc1ccc(-c2nc(-c3cccc(-c4ccnn4C)c3)no2)cc1F	-14.7% (inactive)
O=C(CSc1oc(-c2ccco2)nc1S(=O)(=O)c1ccccc1)Nc1ccc(F)cc1	6% (inactive)
CCOc1ccccc1C(=O)Nc1nn(C)c2c1C(c1cccs1)CC(=O)N2 (stereo unspecified)	100% (active)
